Data from PubChem BioAssay (NCATS).
Several values for one entry are separate records, joined by “and”; a condition that tells them apart may be missing. Equal values may be shown once. Records with an inconclusive call do not appear. Activity calls are given as the source filed them. Unless noted, calls come from the whole dose curve; as a rule, active = well fitted curve in either direction with a large enough effect (not every such curve was filed as active); inconclusive = small, poorly fitted or top-dose-only effect, or another doubt; inactive = flat fitted curve, though single readings scatter.

Key:
[1] = biological target: Lysosomal acid glucosylceramidase (Homo sapiens) (UniProt P04062); assay: Glucocerebrosidase-p2 (AID 348; in the data active = potency below about 10 µM; note: potency is the fitted concentration of half-maximal effect); conditions: purified GBA, blue fluorogenic substrate, 40 min
Sequence of Lysosomal acid glucosylceramidase (Homo sapiens) (P04062 whole entry, looked up): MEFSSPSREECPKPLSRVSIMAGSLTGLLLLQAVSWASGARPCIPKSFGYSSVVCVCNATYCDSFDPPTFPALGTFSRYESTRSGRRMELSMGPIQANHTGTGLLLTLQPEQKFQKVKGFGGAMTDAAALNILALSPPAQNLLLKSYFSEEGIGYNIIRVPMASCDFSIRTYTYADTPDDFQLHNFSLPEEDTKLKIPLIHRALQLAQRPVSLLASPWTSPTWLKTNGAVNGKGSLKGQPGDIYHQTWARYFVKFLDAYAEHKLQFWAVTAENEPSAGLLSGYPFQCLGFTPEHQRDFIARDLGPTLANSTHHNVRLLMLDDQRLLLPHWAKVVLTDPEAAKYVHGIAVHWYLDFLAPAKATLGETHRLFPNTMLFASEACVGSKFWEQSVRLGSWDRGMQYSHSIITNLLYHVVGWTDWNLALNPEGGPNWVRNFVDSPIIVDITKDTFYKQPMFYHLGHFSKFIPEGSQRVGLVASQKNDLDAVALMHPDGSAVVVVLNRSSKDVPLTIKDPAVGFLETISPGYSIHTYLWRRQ
In short: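 Normal human glucocerebrosidase (0.2 nM) with blue fluorogenic substrate (80 uM final) in citrate/phosphate pH 5.9 with 10mM sodium taurocholate, 0.01% tween-20; 40 min RT, NaOH/glycine stop; fluorescence Ex 365/Em 440; AC50 from a titration from 0.6 nM upwards.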

[2] = AP1 Signaling Pathway (AID 357);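 note: ME-180 reporter cells stimulated with EGF at its EC50 level; % is set by controls: 0 for no effect and ±100 for the full control effect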
In short: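 A ratiometric CCF4 readout (405 nm excitation; 460 and 530 nm emission) quantified AP-1-driven beta-lactamase in ME-180 cells after 5 h with compound and EC50 EGF; AC50 values were derived for activators and inhibitors.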

[3] = biological target: Cytochrome P450 1A2 (Homo sapiens) (UniProt P05177); assay: p450-cyp1a2 (AID 410; calls by dose curve; note: potency is the fitted concentration of half-maximal effect;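 for activity change, negative = inhibition: -100% = full effect of reference inhibitor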)
Sequence of Cytochrome P450 1A2 (Homo sapiens) (P05177 whole entry, looked up): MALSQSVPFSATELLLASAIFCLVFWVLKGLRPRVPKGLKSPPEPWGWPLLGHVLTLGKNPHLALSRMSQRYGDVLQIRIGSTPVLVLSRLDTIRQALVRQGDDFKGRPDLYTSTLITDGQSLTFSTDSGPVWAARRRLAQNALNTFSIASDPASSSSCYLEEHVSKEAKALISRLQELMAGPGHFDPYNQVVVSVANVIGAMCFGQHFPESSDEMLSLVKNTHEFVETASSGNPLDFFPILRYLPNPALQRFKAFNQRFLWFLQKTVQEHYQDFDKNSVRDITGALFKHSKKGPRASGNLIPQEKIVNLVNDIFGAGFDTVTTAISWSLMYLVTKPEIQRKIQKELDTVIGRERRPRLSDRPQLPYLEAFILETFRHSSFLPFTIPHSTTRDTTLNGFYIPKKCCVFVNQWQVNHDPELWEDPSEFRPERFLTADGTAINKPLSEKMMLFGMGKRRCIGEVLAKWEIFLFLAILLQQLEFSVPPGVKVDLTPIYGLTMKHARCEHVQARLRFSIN
In short: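 O-Demethylation of luciferin 6' methyl ether by human CYP1A2 is monitored as luciferase luminescence. Substrate sits at Km (100uM); enzyme is 20nM. Values are scaled to 57 uM furafylline as maximal inhibition.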

[4] = NFAT Signaling Pathway (AID 444); conditions: Jurkat NFAT-bla M1, carbachol, beta-lactamase ratio, 5 h;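 note: carbachol stimulus at about its EC50 of 1 µM final; % is set by controls: 0 for no effect and ±100 for the full control effect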
In short: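 Read-out: CCF4 FRET ratio (460 nm/530 nm) after 1 h RT dye loading, used for %activity and AC50 from titration series. Cells: Jurkat NFAT-β-lactamase/M1 line, treated with compound plus 1 uM carbachol for 5 h, 37 °C.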

[5] = Stat Signaling Pathway (AID 446);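 note: ME-180 cervical cancer cells given 40 pM IL-6 alongside compound; SIE-controlled beta-lactamase reporter measured as 460/530 nm FRET emission ratio; % is set by controls: 0 for no effect and ±100 for the full control effect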
In short: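 Compound effects on IL-6-induced STAT reporter activity were measured in ME-180 cells. After overnight culture, cells were co-treated with 40 pM IL-6 for 5 hrs before beta-lactamase substrate loading at room temperature.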

[6] = biological target: Glucocorticoid receptor (Homo sapiens) (UniProt P04150); assay: GR-EFC Redistribution (AID 451; calls by dose curve; note: potency is the fitted concentration of half-maximal effect); conditions: CHO-K1 GR-EFC translocation, beta-gal luminescence, 2 h
Sequence of Glucocorticoid receptor (Homo sapiens) (P04150 whole entry, looked up, the tested form may be a part): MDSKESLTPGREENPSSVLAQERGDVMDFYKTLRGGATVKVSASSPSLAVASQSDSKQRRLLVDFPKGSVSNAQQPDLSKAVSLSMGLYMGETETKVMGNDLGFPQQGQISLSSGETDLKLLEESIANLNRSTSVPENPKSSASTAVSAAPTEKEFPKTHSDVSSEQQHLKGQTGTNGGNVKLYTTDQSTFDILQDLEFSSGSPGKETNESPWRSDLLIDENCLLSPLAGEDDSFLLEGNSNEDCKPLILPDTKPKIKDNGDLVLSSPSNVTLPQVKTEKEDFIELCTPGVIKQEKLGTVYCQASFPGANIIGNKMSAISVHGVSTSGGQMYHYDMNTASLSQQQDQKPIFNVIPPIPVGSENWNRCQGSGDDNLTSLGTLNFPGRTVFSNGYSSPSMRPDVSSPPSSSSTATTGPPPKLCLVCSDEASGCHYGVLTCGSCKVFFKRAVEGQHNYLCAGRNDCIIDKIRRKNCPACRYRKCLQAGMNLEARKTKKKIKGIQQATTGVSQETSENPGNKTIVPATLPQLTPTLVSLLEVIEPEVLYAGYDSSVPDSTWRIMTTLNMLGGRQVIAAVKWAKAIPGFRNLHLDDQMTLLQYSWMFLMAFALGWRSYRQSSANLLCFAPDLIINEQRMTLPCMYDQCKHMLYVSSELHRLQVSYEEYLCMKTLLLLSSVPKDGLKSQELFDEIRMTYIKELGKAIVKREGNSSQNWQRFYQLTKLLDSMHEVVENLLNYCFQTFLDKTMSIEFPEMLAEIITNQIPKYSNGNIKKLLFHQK
In short: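 Translocation of GR-ED fusion to nuclear EA restores b-gal, read by luminescence after 1 h room-temperature detection. Engineered CHO-K1 biosensor cells, 1,000/well, exposed 2 h at 37 C to titrations up to 46 uM final.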

[7] = biological target: Cytochrome P450 3A4 (Homo sapiens) (UniProt P08684); assay: qHTS Assay for Activators of Cytochrome P450 3A4 (AID 885; active = well fitted curve in the direction sought with a large enough effect; an effect the other way counts as inactive or inconclusive; note: nearly all actives have a fitted effect of over 65% in size)
Sequence of Cytochrome P450 3A4 (Homo sapiens) (P08684 whole entry, looked up): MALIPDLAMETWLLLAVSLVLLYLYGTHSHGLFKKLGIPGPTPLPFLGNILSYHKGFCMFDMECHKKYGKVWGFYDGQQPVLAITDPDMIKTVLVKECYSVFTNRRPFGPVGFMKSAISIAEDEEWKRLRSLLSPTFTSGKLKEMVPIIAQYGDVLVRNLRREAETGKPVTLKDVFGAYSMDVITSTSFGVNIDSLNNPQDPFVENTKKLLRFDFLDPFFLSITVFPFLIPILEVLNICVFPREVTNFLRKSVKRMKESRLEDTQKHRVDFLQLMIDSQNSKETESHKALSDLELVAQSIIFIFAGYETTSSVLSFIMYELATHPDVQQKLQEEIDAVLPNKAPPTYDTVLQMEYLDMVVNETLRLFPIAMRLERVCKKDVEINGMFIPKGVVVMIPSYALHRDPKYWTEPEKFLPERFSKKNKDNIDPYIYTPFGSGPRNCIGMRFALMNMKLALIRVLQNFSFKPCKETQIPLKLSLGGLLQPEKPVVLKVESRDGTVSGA
In short: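 CYP3A4 activity: Luciferin-PPXE O-dealkylation, 25uM substrate, 200mM KPO4, RT throughout. Read-out is luciferase luminescence; higher values reflect activation.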

[8] = qHTS Assay for Lipid Storage Modulators (AID 1519; calls by dose curve); conditions: Drosophila S3 cells, BODIPY lipid droplet/cell ratio, laser cytometry, cells loaded with oleic acid
In short: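 Cells seeded at 5,000 per well were treated with compounds over a concentration series and loaded with oleic acid (400 uM, as added). Lipid droplet fluorescence (488 nm excitation, 500-530 nm channel) was read by laser-scanning cytometry and normalized to 20 uM Triacsin C.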

[9] = biological target: Glucocorticoid receptor (Homo sapiens) (UniProt P04150); assay: GR-GFP Redistribution (AID 450;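 active = compounds whose dose series gives a full or clear partial fitted curve of increased nuclear translocation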; note: potency is the fitted concentration of half-maximal effect); conditions: U2OS GR-GFP nuclear translocation, laser cytometry, 2 h
[10] = biological target: Mitogen-activated protein kinase 10 (Mus musculus) (UniProt Q61831); assay: JNK3 AlphaScreen Assay (AID 530);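 note: kinase came from lysate of stimulated human HepG2 cells; signal reports phosphorylation of biotinylated GST-cJun 1-79 at Ser73 with 10 µM ATP; % is set by controls: 0 for no effect and ±100 for the full control effect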
In short: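 qHTS titrations with 15 min compound pre-incubation before adding ATP (10 uM final). Read-out: AlphaScreen of Ser73-phosphorylated biotin-GST-cJun using HepG2 lysate JNK3 activated by IL-1β and TNFα.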

[11] = biological target: 3',5'-cyclic-AMP phosphodiesterase 4B (Homo sapiens) (UniProt Q07343); assay: qHTS Assay for Inhibitors of PDE-IV (AID 607; active = well fitted activation curve with a large enough effect in the main read-out, with a control signal flat, not every such curve was filed as active; note: % of control where 0% means no effect)
Sequence of 3',5'-cyclic-AMP phosphodiesterase 4B (Homo sapiens) (Q07343 whole entry, looked up): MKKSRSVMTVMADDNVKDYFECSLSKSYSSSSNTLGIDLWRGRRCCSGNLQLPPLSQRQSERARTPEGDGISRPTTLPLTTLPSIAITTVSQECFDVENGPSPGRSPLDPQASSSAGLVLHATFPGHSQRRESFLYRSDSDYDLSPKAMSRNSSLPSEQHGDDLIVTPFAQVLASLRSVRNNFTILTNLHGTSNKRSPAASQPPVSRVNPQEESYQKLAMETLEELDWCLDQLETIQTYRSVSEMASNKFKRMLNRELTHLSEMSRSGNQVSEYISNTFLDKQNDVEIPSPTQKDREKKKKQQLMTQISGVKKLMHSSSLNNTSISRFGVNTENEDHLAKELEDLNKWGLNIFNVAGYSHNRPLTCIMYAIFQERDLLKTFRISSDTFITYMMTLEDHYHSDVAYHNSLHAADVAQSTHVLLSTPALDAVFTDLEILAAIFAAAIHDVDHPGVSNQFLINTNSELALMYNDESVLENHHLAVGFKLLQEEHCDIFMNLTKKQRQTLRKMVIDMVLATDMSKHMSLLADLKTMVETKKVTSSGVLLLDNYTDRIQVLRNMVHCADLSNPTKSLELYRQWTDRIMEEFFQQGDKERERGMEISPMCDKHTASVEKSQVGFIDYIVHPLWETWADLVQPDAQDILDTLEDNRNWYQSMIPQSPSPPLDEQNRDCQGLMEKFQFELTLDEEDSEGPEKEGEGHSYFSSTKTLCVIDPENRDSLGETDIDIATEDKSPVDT
In short: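 ACTOne HEK293 cells carry a modified cAMP-gated CNG channel and express endogenous PDE4; plated 1000 cells/well, compounds up to 22.9 uM final. Membrane-potential dye fluorescence (ex 535/em 590) was read; parental cells received 10 uM forskolin + 100 uM RO 20-1724.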

[12] = biological target: Ubiquitin carboxyl-terminal hydrolase 1 (Homo sapiens) (UniProt O94782); assay: Inhibitors of USP1/UAF1: Pilot qHTS (AID 504865; active = well fitted curve in the direction sought with a large enough effect; an effect the other way counts as inactive or inconclusive;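 note: rhodamine fluorescence freed from ubiquitin-rhodamine substrate followed over time; top concentration of the series differs between compounds; % is set by controls: 0 for no effect and ±100 for the full control effect; nearly all actives have a fitted effect of over 35% in size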)
Sequence of Ubiquitin carboxyl-terminal hydrolase 1 (Homo sapiens) (O94782 whole entry, looked up): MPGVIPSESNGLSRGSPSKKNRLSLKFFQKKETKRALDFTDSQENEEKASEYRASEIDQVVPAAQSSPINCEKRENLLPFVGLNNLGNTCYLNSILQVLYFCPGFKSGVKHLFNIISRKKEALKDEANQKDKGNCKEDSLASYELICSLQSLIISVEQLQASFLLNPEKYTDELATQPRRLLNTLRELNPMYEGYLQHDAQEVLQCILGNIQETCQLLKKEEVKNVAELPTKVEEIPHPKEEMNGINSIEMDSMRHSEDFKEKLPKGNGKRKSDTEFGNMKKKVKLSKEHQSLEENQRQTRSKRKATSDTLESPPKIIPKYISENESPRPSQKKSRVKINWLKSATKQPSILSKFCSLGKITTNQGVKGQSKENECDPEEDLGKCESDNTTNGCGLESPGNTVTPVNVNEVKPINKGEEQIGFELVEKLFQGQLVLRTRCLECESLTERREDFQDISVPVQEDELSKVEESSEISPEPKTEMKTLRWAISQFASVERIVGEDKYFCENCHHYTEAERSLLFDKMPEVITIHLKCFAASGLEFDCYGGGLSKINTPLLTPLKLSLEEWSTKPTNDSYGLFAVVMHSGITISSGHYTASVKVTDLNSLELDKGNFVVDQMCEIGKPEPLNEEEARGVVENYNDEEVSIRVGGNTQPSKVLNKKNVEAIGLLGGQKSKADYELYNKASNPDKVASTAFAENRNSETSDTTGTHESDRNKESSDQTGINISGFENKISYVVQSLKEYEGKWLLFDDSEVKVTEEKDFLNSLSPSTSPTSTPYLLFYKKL
In short: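 1nM USP1/UAF1 + cpd, 15 min RT; start w/ Ub-Rho 150nM final; kinetic FL 480/540 nm, 6 reads q60 s. Buffer 50mM HEPES pH 7.8, 0.5mM EDTA, 1mM TCEP, 0.01% Tween-20, 0.1 mg/ml BSA.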

[13] = biological target: ATP-dependent 6-phosphofructokinase (Trypanosoma brucei brucei) (UniProt O15648); assay: qHTS Assay to Find Inhibitors of T. brucei phosphofructokinase: hit validation (AID 492961; active = well fitted curve in the direction sought with a large enough effect; an effect the other way counts as inactive or inconclusive)
Sequence of ATP-dependent 6-phosphofructokinase (Trypanosoma brucei brucei) (O15648 whole entry, looked up): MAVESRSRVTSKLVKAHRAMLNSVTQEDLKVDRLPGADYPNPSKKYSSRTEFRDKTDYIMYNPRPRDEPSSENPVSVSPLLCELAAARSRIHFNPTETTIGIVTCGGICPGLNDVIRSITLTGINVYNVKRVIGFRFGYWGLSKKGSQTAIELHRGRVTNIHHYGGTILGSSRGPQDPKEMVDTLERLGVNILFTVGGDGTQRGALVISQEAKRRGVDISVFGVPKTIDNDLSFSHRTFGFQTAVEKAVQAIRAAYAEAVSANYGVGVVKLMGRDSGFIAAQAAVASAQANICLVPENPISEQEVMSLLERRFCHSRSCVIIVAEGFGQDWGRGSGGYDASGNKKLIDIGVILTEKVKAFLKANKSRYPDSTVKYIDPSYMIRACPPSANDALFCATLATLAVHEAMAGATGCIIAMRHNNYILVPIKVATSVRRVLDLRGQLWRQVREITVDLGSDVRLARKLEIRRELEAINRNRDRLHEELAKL
In short: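 In this biochemical qHTS validation, titrated compounds were tested against 1.25 nM PFK with 0.1 mM ATP and 0.5 mM F6P. Percent activity came from controls lacking or containing enzyme.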

[14] = biological target: Luciferin 4-monooxygenase (Photinus pyralis) (UniProt P08659); assay: Biochemical firefly luciferase enzyme assay for NPC (AID 624030; active = well fitted curve in the direction sought with a large enough effect; an effect the other way counts as inactive or inconclusive;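 note: purified P. pyralis luciferase at 10 nM with luciferin and ATP substrate; 0% = DMSO and -100% = full luciferase inhibition by PTC124 control; nearly all actives have a fitted effect of over 70% in size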)
Sequence of Luciferin 4-monooxygenase (Photinus pyralis) (P08659 whole entry, looked up): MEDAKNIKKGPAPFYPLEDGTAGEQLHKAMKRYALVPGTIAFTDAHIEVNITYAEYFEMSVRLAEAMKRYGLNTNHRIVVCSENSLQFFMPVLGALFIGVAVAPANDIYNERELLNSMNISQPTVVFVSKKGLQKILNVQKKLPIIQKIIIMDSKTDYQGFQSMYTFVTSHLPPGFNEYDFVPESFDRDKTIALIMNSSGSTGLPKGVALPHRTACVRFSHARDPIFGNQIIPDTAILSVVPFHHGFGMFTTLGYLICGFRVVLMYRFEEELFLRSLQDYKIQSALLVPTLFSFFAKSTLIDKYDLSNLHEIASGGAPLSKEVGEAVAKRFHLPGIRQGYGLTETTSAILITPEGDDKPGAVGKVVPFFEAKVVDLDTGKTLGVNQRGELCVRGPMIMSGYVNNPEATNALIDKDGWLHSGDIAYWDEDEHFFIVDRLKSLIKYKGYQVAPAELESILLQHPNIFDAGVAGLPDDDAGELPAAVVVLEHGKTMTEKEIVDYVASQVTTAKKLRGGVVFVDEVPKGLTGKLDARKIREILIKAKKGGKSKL
In short: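 Direct inhibition of firefly luciferase enzyme (10 nM final, 50 mM Tris Acetate) assessed by luminescence within 5 minutes. Percent activity scaled between DMSO and PTC124 positive control, with concentration-effect curves classified by fit quality and response.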

[15] = S16 Schwann cell PMP22 intronic element firefly luciferase assay (AID 624032; active = well fitted curve in the direction sought with a large enough effect; an effect the other way counts as inactive or inconclusive;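 note: plate controls were DMSO for no effect and PTC124 positive control mean for full effect; nearly all actives have a fitted effect of over 30% in size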)
In short: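 Luciferase reporter of PMP22 intronic-element expression in stably transfected S16 rat Schwann cells, read by ONE-Glo luminescence after 24 h compound exposure at 37 C. Activity scaled between DMSO (0%) and positive-control PTC124; concentration-effect curves quality-classified.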

[16] = qHTS profiling for inhibitors of Plasmodium falciparum proliferation (AID 504749; active = well fitted curve in the direction sought with a large enough effect; an effect the other way counts as inactive or inconclusive;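 note: 0% = DMSO vehicle and full inhibition = artemisinin control; nearly all actives have a fitted effect of over 60% in size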); conditions: P. falciparum in erythrocytes, SYBR Green DNA, 72 h, at 12.8 µM (top of the series)
In short: (§1)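 SYBR Green fluorescence of parasite DNA, read after lysis and overnight dark incubation, measured growth over 72 h in erythrocyte culture at 0.3% parasitemia and 2.5% hematocrit. Data normalised to DMSO and 0.29 uM artemisinin, with plate-drift correction.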

[17] = system: C2A; assay: as above; conditions: P. falciparum in erythrocytes, SYBR Green DNA, 72 h; series mostly up to 28.7 µM
In short: as §1

[18] = system: CP192; assay: as above; conditions: P. falciparum in erythrocytes, SYBR Green DNA, 72 h; series mostly up to 28.7 µM
In short: as §1

[19] = system: CP262; assay: as above; conditions: P. falciparum in erythrocytes, SYBR Green DNA, 72 h; series mostly up to 28.7 µM
In short: as §1

[20] = system: FAB9; assay: as above; conditions: P. falciparum in erythrocytes, SYBR Green DNA, 72 h; series mostly up to 28.7 µM
In short: as §1

[21] = measured here: cell count channel max response
[22] = measured here: lipid channel max response

CN1CC[C@@]2(CCCN(C(=O)Oc3ccccc3)C2)C1
16.8%: max response [8, 21]
inactive: Potency [1] > 11.4 µM | outcome [2] | Potency [3] | activity change, negative = inhibition ([4]; at 7.69 µM (top of the series)) 0.664% | outcome [5] | Potency [6] > 46 µM | Potency [7] | activity change, negative = inhibition ([8]; at 57.5 µM (top of the series)) 2.41%
22%: max response [8, 22]

COc1ccc(OC)c([C@H](O)[C@H](C)N)c1
inactive: outcome [2] | Potency [3] | activity change, negative = inhibition ([4]; at 17.2 µM (top of the series)) 4.39% | activity change, negative = inhibition ([4]; at 38 µM (top of the series)) 2.27% | outcome [5] | Potency [9] > 46 µM and > 20.6 µM | Potency [6] > 46 µM and > 20.6 µM | outcome [10] | Potency [11] | activity change, negative = inhibition ([8]; at 25.7 µM (top of the series)) 1.13% | Potency [12]
6.97%: max response [8, 22]
7.1%: max response [8, 21]

C[C@]12CC[C@H](O)C[C@@H]1CC[C@H]1[C@H]2CC[C@]2(C)C(=O)CC[C@@H]12
-12.1% and -8.44% and -22.6%: max response [8, 22]
inactive: outcome [2] | Potency [3] | activity change, negative = inhibition ([4]; at 17.2 µM (top of the series)) 4.61% and 4.01% and -7.96% | activity change, negative = inhibition ([4]; at 38 µM (top of the series)) 8.64% | outcome [5] | Potency [9] > 46 µM and > 20.6 µM | Potency [6] > 46 µM and > 20.6 µM | outcome [10] | Potency [11] | Potency [7] | activity change, negative = inhibition ([8]; at 25.7 µM (top of the series)) -2.44% and -2.6% and -5.42% | Potency [12]
-9.77% and -5.73% and -17.9%: max response [8, 21]

O=C(Oc1ccccc1)N1CCC2(CC1)CCN(C(c1ccccc1)c1ccccc1)CC2
5.73%: max response [8, 21]
13.3%: max response [8, 22]
inactive: Potency [1] > 11.4 µM | outcome [2] | activity change, negative = inhibition ([4]; at 7.69 µM (top of the series)) -0.91% | outcome [5] | Potency [6] > 46 µM | outcome [10] | activity change, negative = inhibition ([8]; at 57.5 µM (top of the series)) 4.05%

CN(C)C(=O)Oc1cc(OC(=O)N(C)C)cc([C@@H](O)CNC(C)(C)C)c1
0.267%: max response [8, 22]
inactive: outcome [2] | Potency [3] | activity change, negative = inhibition ([4]; at 17.2 µM (top of the series)) -23.9% | outcome [5] | Potency [9] > 20.6 µM | Potency [6] > 20.6 µM | outcome [10] | Potency [11] | activity change, negative = inhibition ([8]; at 25.7 µM (top of the series)) -0.844% | Potency [13] | Potency [12] | Potency [14] | Potency [15] | activity, negative = inhibition ([16]; parasite line A) 1.47% | activity, negative = inhibition ([16]; parasite line B) -2.95% | Potency [17] | Potency [18] | Potency [19] | Potency [20]
2.58%: max response [8, 21]

c1ccc(CN2CCC3(CCNCC3)CC2)cc1
inactive: Potency [1] > 11.4 µM | outcome [2] | Potency [3] | outcome [5] | Potency [6] > 46 µM | outcome [10] | Potency [11] | activity change, negative = inhibition ([8]; at 57.5 µM (top of the series)) 1.99%
22.2%: max response [8, 21]
27.4%: max response [8, 22]

CN1CCc2cc3c(cc2[C@@H]1[C@@H]1OC(=O)c2c1ccc1c2OCO1)OCO3
inactive: outcome [2] | activity change, negative = inhibition ([4]; at 17.2 µM (top of the series)) 4.41% | activity change, negative = inhibition ([4]; at 38 µM (top of the series)) -4.78% | outcome [5] | Potency [9] > 46 µM and > 20.6 µM | Potency [6] > 46 µM and > 20.6 µM | outcome [10] | Potency [7] | activity change, negative = inhibition ([8]; at 25.7 µM (top of the series)) -1.13%
active: Potency [3] 15.8 µM
-3.68%: max response [8, 21]
-5.44%: max response [8, 22]
